# Data taken from PubChem BioAssay.
# “And” between values parts separate entries of the source, which are not always exact repeats. Equal entries are not always repeated. The source made the active and inactive calls. Cut-off read from the data, not from the text of the source, unless noted: active = parasite load remaining mostly below about 12% (no sharp cut-off); inactive = mostly above about 10%.
# Key:
# [1] = suppressors of polyQ aggregation in yeast, 75Q-TubU reporter (AID 1593); conditions: Yeast 75Q polyglutamine aggregation reporter
# [2] = inhibitors of mitochondrial cytochrome c release, biochemical, purified mitochondria (AID 1603); conditions: stronger effect = lower value;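 note: mouse liver mitochondria challenged with calcium chloride; signal normalized to the plate average as 100%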
# [3] = inhibitors of polyQ protein aggregation (AID 1604); conditions: polyglutamine-induced protein aggregation inhibition assay; stronger effect = higher value; tested at 2.5 µM
# [4] = liver-stage malaria parasite growth inhibition, primary screen, cell-based, HepG2, luciferase luminescence, HepG2 viability (AID 624349);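 note: 100% = mean of DMSO negative control wells on the same plate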; conditions: P. berghei liver stage in HepG2, luciferase luminescence, concentration not given here; parasite load remaining: stronger effect = lower value; viability: measured here: HepG2 viability without parasites
# [5] = stimulators of nuclear beta-catenin in C2C12, primary screen, imaging, WNT3A-conditioned medium, mouse C2C12, NPC library (AID 1117326; in the data active = nuclear beta-catenin stimulation mostly above about 4.2%, no sharp cut-off; inactive = mostly below about 10%); conditions: stronger effect = higher value
# [6] = stimulators of insulin release from INS-1E, primary screen, cell-based, 5 mM glucose, NPC library (AID 1117329;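 active = compound raises insulin release from rat beta cells at 5 mM glucose, no numeric limit stated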); conditions: rat INS-1E insulin secretion, at 10 µM, stronger effect = higher value
# [7] = growth inhibition of GSK3B-pretreated HCT116 cells – cell-based, CellTiter-Glo, 0.2 to 20 µM (AID 1117336;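 active = compounds lowering colon cancer cell viability after pretreatment blocking the GSK3B kinase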); conditions: HCT116 viability after GSK3B inhibitor, at 20 µM, stronger effect = higher value
# [8] = inhibition of endothelial tube formation, primary screen, imaging, VEGF stimulated, CD31 staining, tube area, NPC library (AID 1117340;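 active = compound that reduces growth-factor-driven endothelial tube area in a mixed cell culture, no cutoff stated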); conditions: VEGF-stimulated ADSC/ECFC co-culture, at 10 µM, stronger effect = higher value
# [9] = glucagon-like peptide 1 release enhancers, primary assay, NCI-H716 cell line, NPC library (AID 1117341;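 active = compound raises GLP1 secretion from the human gut endocrine cells, with no numeric limit stated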); conditions: NCI-H716 cells, at 10 µM, stronger effect = higher value
# [10] = HCT116 colon cancer cell growth inhibition, primary screen, CellTiter-Glo luminescence, NPC library (AID 1117342;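 active = compounds that lower survival of HCT116 colon cancer cells in the luminescence readout, no numeric limit stated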); conditions: at 20 µM (top of the series)
# [11] = CellTiter-Glo luminescent readout of SW480 viability loss, NPC library primary (AID 1117343;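 active = compounds that lower viability of the colon cancer cells in the luminescence readout, with no numeric limit stated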); conditions: CellTiter-Glo luminescence; at 20 µM (top of the series)
# [12] = decreased DLD-1 cellular survival, CellTiter-Glo luminescent readout, NPC compound collection, primary HTS (AID 1117346;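 active = compounds that lower survival of DLD-1 colon cancer cells in the luminescence readout, no cutoff given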); conditions: DLD-1 viability, CellTiter-Glo luminescence; at 20 µM (top of the series)
# [13] = target: 6-phosphogluconate dehydrogenase, decarboxylating (Homo sapiens) (UniProt P52209); assay: 6PGD enzyme inhibitors, primary screen, biochemical, human, recombinant enzyme, NADPH absorbance (AID 1159550;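 active = at least 20% inhibition of 6-phosphogluconate dehydrogenase activity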); conditions: recombinant 6PGD, NADPH absorbance 341 nm; at 10 µM; stronger effect = higher value
# [14] = differential killing of epithelial or mesenchymal cells, primary screen, imaging, PC-3E GFP, TEM4-18 mCherry, co-culture (AID 1345086;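 active = compounds killing one labelled cell type while sparing the other, by normalised counts and ratio limits, not self-fluorescent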;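 for all read-outs here: cells exposed to compound for 72 h before imaging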;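 for red/green cell ratio (normalised): normalised mesenchymal count divided by normalised epithelial count so high means epithelial killing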); conditions: imaging cell counts, at 1 µM; for red/green cell ratio (normalised): actives lie on both sides
# [15] = tested on: Aerobactin synthetase IucA (Klebsiella pneumoniae hvKP1); assay: Biochemical IucA enzyme inhibition primary screen of the Spectrum library (AID 1346200; call rule not given here;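 note: 100% = wells without compound and 0% = wells lacking enzyme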); conditions: malachite green pyrophosphate, A620, at 8 µM, stronger effect = lower value
# [16] = sensitizers of A549 cells to miR-34 induction, primary screen, imaging, A549 dox-inducible miR-34, nuclei and caspase counts (AID 1347080;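 active = compounds whose cell count with miR-34 switched on is under 0.7 times the count with it off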); conditions: A549 miR-34 inducible, Hoechst nuclei count, 48 h
# [17] = survival rescue of mitochondrial mutant cells in low glucose, primary screen, MELAS cybrids, Rieske KO mouse fibroblasts, CellTiter-Glo (AID 1508586;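 active = mean z-score across replicates of 1.96 or higher in either the MELAS or the Rieske mutant cell line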;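 note: z relative to plate mean and SD of compound and empty wells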)
# [18] = target: NAD(+) hydrolase SARM1 (Homo sapiens) (UniProt Q6SZW1); assay: SARM1 TIR NADase inhibitors, cell lysate, NAD-Glo luminescence (AID 1508614;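 active = compound whose remaining NAD level is above about 45 nM, limit read from the data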;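 note: higher remaining NAD means stronger inhibition of SARM1 NADase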); conditions: SAM-TIR HEK293T lysate NADase, at 1 µM, stronger effect = higher value
# [19] = target: Mitogen-activated protein kinase 7 (Homo sapiens) (UniProt Q13164); assay: ERK5 transactivation activators in reporter cells, primary screen, cell-based, HTS (AID 1508626;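 active = luciferase signal above three times the same-plate solvent-only control wells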;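 note: luciferase driven by Gal4-ERK5 fusion binding five Gal4 sites before minimal TATA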); conditions: HeLa Gal4-ERK5 transactivation, 18 h, at 5 µM, stronger effect = higher value
# [20] = measured here: epithelial PC-3E GFP cell survival
# [21] = measured here: mesenchymal TEM4-18 mCherry cell survival
# [22] = measured here: relative caspase fold change +Dox/-Dox
# [23] = measured here: total cells with miR-34 induction, stronger effect = lower value
# [24] = measured here: total cells without miR-34 induction
# Mitogen-activated protein kinase 7 (Homo sapiens), sequence (Q13164 whole entry, looked up, the tested form may be a part): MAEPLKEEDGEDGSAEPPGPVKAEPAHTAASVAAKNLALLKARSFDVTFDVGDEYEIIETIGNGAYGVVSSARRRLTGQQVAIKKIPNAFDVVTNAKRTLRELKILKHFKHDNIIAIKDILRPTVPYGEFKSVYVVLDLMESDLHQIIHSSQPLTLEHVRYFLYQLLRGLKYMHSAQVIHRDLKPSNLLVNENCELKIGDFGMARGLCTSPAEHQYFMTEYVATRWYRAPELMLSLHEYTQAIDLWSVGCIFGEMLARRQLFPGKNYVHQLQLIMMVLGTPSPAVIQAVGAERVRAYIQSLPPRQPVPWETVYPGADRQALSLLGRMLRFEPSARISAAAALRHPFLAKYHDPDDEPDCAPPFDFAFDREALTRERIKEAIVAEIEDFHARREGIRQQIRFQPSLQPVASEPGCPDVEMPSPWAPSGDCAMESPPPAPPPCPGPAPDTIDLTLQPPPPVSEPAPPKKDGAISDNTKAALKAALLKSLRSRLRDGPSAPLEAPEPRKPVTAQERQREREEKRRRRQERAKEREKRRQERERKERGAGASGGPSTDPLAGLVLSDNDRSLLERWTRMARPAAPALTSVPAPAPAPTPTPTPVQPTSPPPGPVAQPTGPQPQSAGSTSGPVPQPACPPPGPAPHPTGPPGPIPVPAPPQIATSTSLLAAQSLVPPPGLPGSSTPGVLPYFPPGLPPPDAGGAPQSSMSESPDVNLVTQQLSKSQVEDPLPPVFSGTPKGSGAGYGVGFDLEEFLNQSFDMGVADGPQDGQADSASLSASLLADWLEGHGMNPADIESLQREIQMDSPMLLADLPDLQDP
# 6-phosphogluconate dehydrogenase, decarboxylating (Homo sapiens), sequence (P52209 whole entry, looked up): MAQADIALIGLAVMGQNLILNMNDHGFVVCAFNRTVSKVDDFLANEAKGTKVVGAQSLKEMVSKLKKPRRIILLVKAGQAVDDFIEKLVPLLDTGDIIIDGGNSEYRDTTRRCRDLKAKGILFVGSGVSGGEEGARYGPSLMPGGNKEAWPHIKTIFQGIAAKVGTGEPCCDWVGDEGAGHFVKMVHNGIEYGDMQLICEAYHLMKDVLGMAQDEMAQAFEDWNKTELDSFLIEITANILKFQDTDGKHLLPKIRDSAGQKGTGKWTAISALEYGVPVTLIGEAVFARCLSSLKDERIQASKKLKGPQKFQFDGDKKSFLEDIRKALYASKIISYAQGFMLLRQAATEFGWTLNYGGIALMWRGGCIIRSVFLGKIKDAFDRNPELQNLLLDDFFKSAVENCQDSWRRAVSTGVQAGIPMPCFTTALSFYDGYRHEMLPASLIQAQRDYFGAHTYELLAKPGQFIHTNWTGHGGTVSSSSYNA
# NAD(+) hydrolase SARM1 (Homo sapiens), sequence (Q6SZW1 whole entry, looked up, the tested form may be a part): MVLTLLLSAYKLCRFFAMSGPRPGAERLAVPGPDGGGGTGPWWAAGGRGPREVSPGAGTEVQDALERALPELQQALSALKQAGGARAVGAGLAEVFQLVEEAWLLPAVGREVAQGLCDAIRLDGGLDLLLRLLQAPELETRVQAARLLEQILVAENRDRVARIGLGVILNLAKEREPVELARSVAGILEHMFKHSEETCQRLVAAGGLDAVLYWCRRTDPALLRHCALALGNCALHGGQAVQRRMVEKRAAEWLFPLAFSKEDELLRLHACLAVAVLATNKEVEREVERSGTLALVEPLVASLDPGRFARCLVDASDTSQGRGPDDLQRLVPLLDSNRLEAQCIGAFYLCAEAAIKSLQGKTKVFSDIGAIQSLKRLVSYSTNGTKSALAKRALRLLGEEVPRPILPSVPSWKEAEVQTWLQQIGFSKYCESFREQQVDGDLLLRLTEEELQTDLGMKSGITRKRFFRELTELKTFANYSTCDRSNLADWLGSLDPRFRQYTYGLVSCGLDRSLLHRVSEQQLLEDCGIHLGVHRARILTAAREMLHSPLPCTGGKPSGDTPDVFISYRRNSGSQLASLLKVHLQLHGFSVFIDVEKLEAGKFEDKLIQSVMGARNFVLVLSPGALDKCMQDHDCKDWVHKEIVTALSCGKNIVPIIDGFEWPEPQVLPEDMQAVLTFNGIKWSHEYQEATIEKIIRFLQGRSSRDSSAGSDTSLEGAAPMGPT
compound,measurement,setting,value
c1ccc2c(c1)sc1ccccc12,score,[1],-0.17
same,cytochrome c release ratio,[2],0.98
same,inhibition of aggregation,[3],65.4%
same,parasite load remaining,[4],94.3% (inactive) and 69.4% (inactive)
same,viability,[4],70.5% and 91.8%
same,nuclear beta-catenin stimulation,[5]; at 10 µM,0.1% (inactive)
same,nuclear beta-catenin stimulation,"[5]; stimulation, at 2 µM",0.9%
same,insulin secretion stimulation,[6],-1.4% (inactive)
same,viability decrease,[7],-3.95% (inactive)
same,tube area decrease,[8],-9.2% (inactive)
same,GLP1 secretion stimulation,[9],-2.6% (inactive)
same,inhibition of viability,[10],-22.5% (inactive)
same,viability decrease (inhibition),[11],-1.8% (inactive)
same,viability decrease (inhibition),[12],3% (inactive)
same,inhibition,[13],9.3% (inactive)
same,red/green cell ratio (normalised),[14],1.2 (inactive)
same,normalised cell number,[14]; [20],1.12
same,normalised cell number,[14]; [21],1.35
same,activity remaining,[15],113% (inactive)
same,fold change,[16]; stronger effect = lower value,0.934 (inactive) and 0.791 (inactive)
same,fold change,[16]; [22],0.629 and 1.03
same,cell count,[16]; [23],8380 and 10000
same,cell count,[16]; [24],8970 and 12600
same,z-score,"[17]; MELAS cybrid survival, CellTiter-Glo 48 h, stronger effect = higher value",-0.144 (inactive)
same,z-score,"[17]; Rieske KO mouse fibroblast survival, CellTiter-Glo 72 h",-0.145
same,remaining NAD,[18],10 nM (inactive)
same,luciferase signal,[19],32 AU (inactive)
C[C@H]1C(=O)O[C@@H]2CCN3CC=C(COC(=O)[C@](C)(O)[C@]1(C)O)[C@H]23,score,[1],1.29
same,cytochrome c release ratio,[2],0.94
same,inhibition of aggregation,[3],36.1%
same,parasite load remaining,[4],96.1% (inactive) and 65.8% (inactive) and 70.5% (inactive)
same,viability,[4],103% and 66% and 74.5%
same,nuclear beta-catenin stimulation,[5]; at 10 µM,-0.7% (inactive)
same,nuclear beta-catenin stimulation,"[5]; stimulation, at 2 µM",-0.6%
same,insulin secretion stimulation,[6],-0.1% (inactive)
same,viability decrease,[7],-4.9% (inactive)
same,tube area decrease,[8],17.9% (inactive)
same,GLP1 secretion stimulation,[9],-1.4% (inactive)
same,inhibition of viability,[10],-6% (inactive)
same,viability decrease (inhibition),[11],-1.2% (inactive)
same,viability decrease (inhibition),[12],-12.1% (inactive)
same,inhibition,[13],17% (inactive)
same,red/green cell ratio (normalised),[14],1.08 (inactive)
same,normalised cell number,[14]; [20],0.97
same,normalised cell number,[14]; [21],1.05
same,activity remaining,[15],111% (inactive)
same,fold change,[16]; stronger effect = lower value,0.8 (inactive)
same,fold change,[16]; [22],1.54
same,cell count,[16]; [23],8710
same,cell count,[16]; [24],10900
same,luciferase signal,[19],56 AU (inactive)
CC1=C2[C@H]3OC(=O)[C@@H](C)[C@@H]3CC[C@@]2(C)C=CC1=O,parasite load remaining,[4],92.1% (inactive)
same,viability,[4],72.5%
same,nuclear beta-catenin stimulation,[5]; at 10 µM,0.7% (inactive)
same,nuclear beta-catenin stimulation,"[5]; stimulation, at 2 µM",1%
same,insulin secretion stimulation,[6],0% (inactive)
same,viability decrease,[7],1.65% (inactive)
same,tube area decrease,[8],15.6% (inactive)
same,GLP1 secretion stimulation,[9],-0.6% (inactive)
same,inhibition of viability,[10],1.8% (inactive)
same,viability decrease (inhibition),[11],14.6% (inactive)
same,viability decrease (inhibition),[12],3.8% (inactive)
same,inhibition,[13],10.8% (inactive)
same,red/green cell ratio (normalised),[14],0.97 (inactive)
same,normalised cell number,[14]; [20],1.11
same,normalised cell number,[14]; [21],1.07
same,activity remaining,[15],93.8% (inactive)
same,fold change,[16]; stronger effect = lower value,0.915 (inactive)
same,fold change,[16]; [22],0.797
same,cell count,[16]; [23],8180
same,cell count,[16]; [24],8940
same,luciferase signal,[19],44 AU (inactive)
CC(=O)Nc1cc([As](=O)(O)O)ccc1O,score,[1],0.97
same,cytochrome c release ratio,[2],1.06
same,inhibition of aggregation,[3],43.7%
same,parasite load remaining,[4],96.4% (inactive) and 52.6% (inactive)
same,viability,[4],66.8% and 91.1%
same,nuclear beta-catenin stimulation,[5]; at 10 µM,4.8% (inactive)
same,nuclear beta-catenin stimulation,"[5]; stimulation, at 2 µM",0.2%
same,insulin secretion stimulation,[6],-0.2% (inactive)
same,viability decrease,[7],-42.6% (inactive)
same,tube area decrease,[8],-21.2% (inactive)
same,GLP1 secretion stimulation,[9],-0.8% (inactive)
same,inhibition of viability,[10],-7.73% (inactive)
same,viability decrease (inhibition),[11],16.9% (inactive)
same,viability decrease (inhibition),[12],-3.7% (inactive)
same,inhibition,[13],17.7% (inactive)
same,red/green cell ratio (normalised),[14],0.8 (inactive)
same,normalised cell number,[14]; [20],1.16
same,normalised cell number,[14]; [21],0.94
same,activity remaining,[15],107% (inactive)
same,fold change,[16]; stronger effect = lower value,0.975 (inactive)
same,fold change,[16]; [22],2.55
same,cell count,[16]; [23],12000
same,cell count,[16]; [24],12300
same,remaining NAD,[18],10 nM (inactive)
same,luciferase signal,[19],52 AU (inactive)
